These results are taken from PubChem BioAssay (Tox21).

Inconclusive results are not listed. Values without a mark were called inactive. The source made the active and inactive calls. Unless noted, calls come from the whole dose curve; as a rule, active = well fitted curve in the direction sought with a large enough effect in the repeat runs; inconclusive = weak or mixed curves; inactive = no such curve, though single readings can be large; an effect the other way counts as inactive or inconclusive.

Assay [1] in a line: qHTS assay to identify aromatase inhibitors - cell viability counter screen (AID 743084).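 Note: cells stimulated with testosterone during compound exposure; nearly all actives have a fitted effect of over 55% in size.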
Assay [2] has as its target Aryl hydrocarbon receptor (Homo sapiens) (UniProt P35869). The assay can be described thus: qHTS assay to identify small molecule that activate the aryl hydrocarbon receptor (AhR) signaling pathway (AID 743085).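 For activation: HG2L7.5c1 human HepG2 liver cells with stably integrated DRE-driven firefly reporter; series mostly up to about 70 µM.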 Note: nearly all actives have a fitted effect of over 15% in size. Note: potency is the fitted concentration of half-maximal effect. A digest of the protocol:
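Steps: seed HepG2-AhR-luc cells; allow 5 h at 37C; pin-transfer test compound or vehicle; incubate 24 h at 37C; add viability dye (30 min, 37C) and read fluorescence; add luciferase substrate (30 min, RT) and read luminescence.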

A short description of assay [3]: qHTS assay to identify small molecule that activate the aryl hydrocarbon receptor (AhR) signaling pathway - cell viability counter screen (AID 743086). Note: series mostly up to about 70 µM; nearly all actives have a fitted effect of over 45% in size. The method in brief: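 Cytotoxicity counter screen: CellTiter-Fluor signal (30 min, 37 C) in 4000 HepG2 cells/well carrying the DRE-luciferase reporter, following 24 h compound exposure at 37 C.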
Assay [4] concerns the target Peroxisome proliferator-activated receptor gamma (Homo sapiens) (UniProt P37231). The assay can be described thus: qHTS assay to identify small molecule agonists of the peroxisome proliferator-activated receptor gamma (PPARg) signaling pathway (AID 743094; active = well fitted activation curve with a large enough effect in the signal ratio in the repeat runs, not every such curve was filed as active; the % refers to the signal ratio). The method in brief: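 Agonist activity was taken from a beta-lactamase reporter (FRET substrate, 1 h at room temperature) in HEK293H cells carrying a PPARg UAS-bla construct. Compounds in DMSO were incubated 17 h at 37C after a 5 h cell pre-incubation.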

For assay [5] the target is unchanged. The assay can be described thus: qHTS assay to identify small molecule antagonists of the peroxisome proliferator-activated receptor gamma (PPARg) signaling pathway (AID 743191; calls by dose curve; note: series mostly up to about 63 µM; nearly all actives have a fitted effect of over 30% in size). A digest of the protocol:
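Beta-lactamase reporter under UAS control in HEK293H PPARg-bla cells; compound treatment 17 h at 37C. Read-out: fluorescence intensity after 1 h room-temperature incubation with LiveBLAzer B/G FRET substrate.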

The nature of assay [6]: qHTS assay to identify small molecule antagonists of the peroxisome proliferator-activated receptor gamma (PPARg) signaling pathway - cell viability counter screen (AID 743194). Note: nearly all actives have a fitted effect of over 55% in size. The following applies: Potency: co-treated with 50 nM rosiglitazone unless noted. The method in brief: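 Viability was measured as CellTiter-Glo luminescence in GeneBLAzer PPARg UAS-bla HEK293H cells. These cells had been exposed 17 h at 37 C to compounds together with rosiglitazone at 50 nM final, with the beta-lactamase readout taken in the same wells.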

A short description of assay [7]: qHTS assay for small molecule agonists of the antioxidant response element (ARE) signaling pathway (AID 743202; active = well fitted activation curve with a large enough effect in the signal ratio in the repeat runs, not every such curve was filed as active; the % refers to the signal ratio). A digest of the protocol: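 Beta-lactamase reporter activity, read as fluorescence intensity, reflects ARE/Nrf2 pathway induction in HepG2 cells after 16 h compound exposure at 37 C; substrate loading was 2 h at room temperature.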
A short description of assay [8]: qHTS assay for small molecule agonists of the antioxidant response element (ARE) signaling pathway - cell viability counter screen (AID 743203; calls by dose curve; note: nearly all actives have a fitted effect of over 55% in size). The method in brief: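 Viability counter screen: CellTiter-Glo luminescence, read after 30 min at room temperature, in ARE-bla HepG2 wells. Compound exposure lasted 16 h at 37C/5% CO2, following a 5 h pre-incubation of the cells after plating.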

A short description of assay [9]: qHTS assay for small molecule activators of the heat shock response signaling pathway - cell viability counter screen (AID 743209). Note: nearly all actives have a fitted effect of over 50% in size. The method in brief: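 Cytotoxicity counter screen run in the same wells as the heat-shock bla reporter assay: HeLa HSE-bla cells, 5 h compound exposure at 37 C, viability read by CellTiter-Glo luminescence.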
Assay [10] is described as follows: qHTS assay for small molecule activators of the heat shock response signaling pathway (AID 743210; active = well fitted activation curve with a large enough effect in the signal ratio in the repeat runs, with a control signal flat, not every such curve was filed as active; the % refers to the signal ratio;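 note: HeLa cells with beta-lactamase reporter driven by heat shock elements; series mostly up to about 63 µM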). The method in brief:
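Fluorescence from a cleaved B/G FRET substrate (2.5 h, room temp) reports HSE-driven beta-lactamase in HeLa cells treated 5 h at 37 C with DMSO-dissolved compounds.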

Assay [11] can be described thus: qHTS assay to identify small molecule agonists of the peroxisome proliferator-activated receptor delta (PPARd) signaling pathway - cell viability counter screen (AID 743211). Note: nearly all actives have a fitted effect of over 55% in size. A digest of the protocol: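 Viability of GeneBLAzer PPARd UAS-bla HEK293H cells was assessed after 17 h compound incubation at 37C, using CellTiter-Glo reagent added after the reporter read and luminescence recorded 30 min later.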

The target of assay [12] is Peroxisome proliferator-activated receptor delta (Homo sapiens) (UniProt Q03181). As to the kind of experiment: qHTS assay to identify small molecule agonists of the peroxisome proliferator-activated receptor delta (PPARd) signaling pathway (AID 743212; calls by dose curve;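 note: HEK293H cells with PPARd UAS beta-lactamase reporter GeneBLAzer system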). The method in brief:
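Steps: seed PPARd-bla HEK293H cells; incubate 5 h, 37 C, 5% CO2; add compounds in DMSO; incubate, 37 C; add LiveBLAzer B/G FRET substrate; hold 2 h at room temperature; measure fluorescence.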

Assay [13] can be described thus: qHTS assay to identify small molecule antagonists of the peroxisome proliferator-activated receptor delta (PPARd) signaling pathway - cell viability counter screen (AID 743213). Note: nearly all actives have a fitted effect of over 50% in size. A digest of the protocol: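 HEK293H cells with the PPARd UAS-bla reporter, co-treated 17 h at 37 C with compounds and L165041 (300 nM final), were lysed with CellTiter-Glo. Luminescence indicated viable cell content.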

For assay [14], the target named is Peroxisome proliferator-activated receptor delta (Homo sapiens) (UniProt Q03181). As to the kind of experiment: qHTS assay to identify small molecule antagonists of the peroxisome proliferator-activated receptor delta (PPARd) signaling pathway (AID 743215; active = well fitted inhibition curve with a large enough effect in the signal ratio in the repeat runs, not every such curve was filed as active; the % refers to the signal ratio;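 note: cells stimulated with agonist L165041 at 300 nM final during compound exposure; series mostly up to about 62 µM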). The method in brief:
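Agonist L165041 (300 nM final) added with compound to PPARd-bla HEK293H UAS-bla reporter cells; 17 h incubation at 37 C. Read-out: LiveBLAzer FRET substrate, 2 h at room temperature, fluorescence intensity.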

Assay [15] deals with Bile acid receptor (Homo sapiens) (UniProt Q96RI1). As to the kind of experiment: qHTS assay to identify small molecule antagonists of the farnesoid-X-receptor (FXR) signaling pathway (AID 743217; active = well fitted inhibition curve with a large enough effect in the signal ratio in the repeat runs, not every such curve was filed as active; the % refers to the signal ratio). A digest of the protocol: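 Antagonist mode: chenodeoxycholic acid at 50 uM final stimulates a UAS-driven beta-lactamase reporter in HEK 293T FXR-bla cells during 16 h, 37C compound exposure. Read-out is FRET substrate fluorescence after 2 h at room temperature.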
Chain of Bile acid receptor (Homo sapiens) (Q96RI1 whole entry, looked up): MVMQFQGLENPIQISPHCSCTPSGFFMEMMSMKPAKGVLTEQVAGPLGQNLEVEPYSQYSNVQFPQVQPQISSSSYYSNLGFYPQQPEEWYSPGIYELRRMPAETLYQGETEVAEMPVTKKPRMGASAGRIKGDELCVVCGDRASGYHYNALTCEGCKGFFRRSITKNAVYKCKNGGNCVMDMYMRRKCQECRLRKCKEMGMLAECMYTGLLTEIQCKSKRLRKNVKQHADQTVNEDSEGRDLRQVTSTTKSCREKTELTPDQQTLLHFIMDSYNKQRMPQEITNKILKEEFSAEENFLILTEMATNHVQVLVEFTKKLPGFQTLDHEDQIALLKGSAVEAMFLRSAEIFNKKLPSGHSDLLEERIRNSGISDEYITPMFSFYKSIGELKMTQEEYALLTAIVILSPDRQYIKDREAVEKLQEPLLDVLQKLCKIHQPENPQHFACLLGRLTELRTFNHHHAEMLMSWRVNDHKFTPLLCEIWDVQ

Assay [16] is described as follows: qHTS assay to identify small molecule agonists of the farnesoid-X-receptor (FXR) signaling pathway - cell viability counter screen (AID 743218). Note: nearly all actives have a fitted effect of over 45% in size. A digest of the protocol: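 Viability counter screen in the same wells: CellTiter-Glo luminescence, 30 min room-temperature incubation, measured after the beta-lactamase read. Cells were GeneBLAzer FXR-UAS-bla HEK 293T, compound-treated 16 h at 37C.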

Assay [17] addresses Bile acid receptor (Homo sapiens) (UniProt Q96RI1). As to the kind of experiment: qHTS assay to identify small molecule agonists of the farnesoid-X-receptor (FXR) signaling pathway (AID 743220; active = well fitted activation curve with a large enough effect in the signal ratio in the repeat runs, not every such curve was filed as active; the % refers to the signal ratio). The method in brief:
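FXR-UAS-bla HEK 293T cells carrying a UAS-driven beta-lactamase reporter were plated for 5 h at 37C/5% CO2, then exposed to DMSO-dissolved Tox21 10K compounds for 16 h at 37C. A LiveBLAzer B/G FRET substrate was loaded for 2 h at room temperature before fluorescence reading.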

A short description of assay [18]: qHTS assay to identify small molecule antagonists of the farnesoid-X-receptor (FXR) signaling pathway - cell viability counter screen (AID 743221; active = well fitted cell-killing curve with a large enough effect in the repeat runs, not every such curve was filed as active; note: nearly all actives have a fitted effect of over 50% in size). A digest of the protocol:
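Quantitative HTS of the Tox21 10K library run in parallel with the beta-lactamase reporter read. HEK 293T cells carrying a UAS-driven bla reporter got compound and 50 uM CDCA (final) for 16 h; ATP-based luminescence followed.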

In assay [19] the target is Vitamin D3 receptor (Homo sapiens) (UniProt P11473). As to the kind of experiment: qHTS assay to identify small molecule agonists of the vitamin D receptor (VDR) signaling pathway (AID 743222; calls by dose curve). The method in brief: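 Agonist mode, beta-lactamase reporter: fluorescence from LiveBLAzer B/G FRET substrate (2 h, room temperature) read after 16 h compound treatment at 37 C of VDR-bla cells, which were pre-incubated 4 h after seeding.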
Chain of Vitamin D3 receptor (Homo sapiens) (P11473 whole entry, looked up): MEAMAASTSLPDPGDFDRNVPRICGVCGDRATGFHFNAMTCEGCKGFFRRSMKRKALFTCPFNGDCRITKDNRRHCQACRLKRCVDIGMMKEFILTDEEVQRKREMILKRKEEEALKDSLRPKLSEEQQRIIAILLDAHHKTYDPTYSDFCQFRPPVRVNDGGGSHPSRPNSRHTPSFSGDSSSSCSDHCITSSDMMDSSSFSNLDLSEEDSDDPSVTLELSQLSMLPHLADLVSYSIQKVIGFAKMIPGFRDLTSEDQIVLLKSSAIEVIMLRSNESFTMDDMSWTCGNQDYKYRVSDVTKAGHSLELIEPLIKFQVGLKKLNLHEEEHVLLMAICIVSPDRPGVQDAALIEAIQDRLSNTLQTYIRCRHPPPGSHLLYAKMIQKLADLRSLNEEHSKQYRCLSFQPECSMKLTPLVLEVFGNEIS

The target is the same in assay [20]. The assay can be described thus: qHTS assay to identify small molecule antagonists of the vitamin D receptor (VDR) signaling pathway (AID 743223; active = well fitted inhibition curve with a large enough effect in the signal ratio in the repeat runs, not every such curve was filed as active; the % refers to the signal ratio). A digest of the protocol: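 Fluorescence from LiveBLAzer B/G FRET substrate, read after 2 h at room temperature, reflects beta-lactamase reporter activity in VDR-bla cells treated 16 h at 37C with compounds and agonist 1alpha,25-dihydroxyvitamin D3 (3 nM final).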

Chain of Aryl hydrocarbon receptor (Homo sapiens) (P35869 whole entry, looked up): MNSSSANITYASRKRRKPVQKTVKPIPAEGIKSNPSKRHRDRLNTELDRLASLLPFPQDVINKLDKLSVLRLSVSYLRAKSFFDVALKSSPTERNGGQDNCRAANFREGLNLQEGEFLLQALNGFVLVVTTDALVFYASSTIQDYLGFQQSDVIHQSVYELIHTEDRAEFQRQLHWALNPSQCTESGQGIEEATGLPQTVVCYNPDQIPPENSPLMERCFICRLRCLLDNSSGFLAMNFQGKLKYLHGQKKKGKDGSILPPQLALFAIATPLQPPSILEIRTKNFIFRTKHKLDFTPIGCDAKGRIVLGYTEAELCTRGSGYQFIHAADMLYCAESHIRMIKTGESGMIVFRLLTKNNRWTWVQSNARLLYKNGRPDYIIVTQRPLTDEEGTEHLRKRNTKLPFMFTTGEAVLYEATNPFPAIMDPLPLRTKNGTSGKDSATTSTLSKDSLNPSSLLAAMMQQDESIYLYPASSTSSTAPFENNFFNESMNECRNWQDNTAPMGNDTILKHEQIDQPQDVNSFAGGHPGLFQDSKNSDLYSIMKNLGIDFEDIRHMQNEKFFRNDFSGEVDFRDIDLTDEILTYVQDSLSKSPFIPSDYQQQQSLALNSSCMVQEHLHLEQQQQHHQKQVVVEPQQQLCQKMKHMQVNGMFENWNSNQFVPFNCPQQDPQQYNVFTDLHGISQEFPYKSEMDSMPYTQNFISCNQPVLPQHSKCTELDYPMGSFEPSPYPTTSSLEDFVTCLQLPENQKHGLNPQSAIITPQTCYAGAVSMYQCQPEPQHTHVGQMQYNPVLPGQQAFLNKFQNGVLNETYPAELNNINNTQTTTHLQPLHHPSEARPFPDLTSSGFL
Chain of Peroxisome proliferator-activated receptor gamma (Homo sapiens) (P37231 whole entry, looked up): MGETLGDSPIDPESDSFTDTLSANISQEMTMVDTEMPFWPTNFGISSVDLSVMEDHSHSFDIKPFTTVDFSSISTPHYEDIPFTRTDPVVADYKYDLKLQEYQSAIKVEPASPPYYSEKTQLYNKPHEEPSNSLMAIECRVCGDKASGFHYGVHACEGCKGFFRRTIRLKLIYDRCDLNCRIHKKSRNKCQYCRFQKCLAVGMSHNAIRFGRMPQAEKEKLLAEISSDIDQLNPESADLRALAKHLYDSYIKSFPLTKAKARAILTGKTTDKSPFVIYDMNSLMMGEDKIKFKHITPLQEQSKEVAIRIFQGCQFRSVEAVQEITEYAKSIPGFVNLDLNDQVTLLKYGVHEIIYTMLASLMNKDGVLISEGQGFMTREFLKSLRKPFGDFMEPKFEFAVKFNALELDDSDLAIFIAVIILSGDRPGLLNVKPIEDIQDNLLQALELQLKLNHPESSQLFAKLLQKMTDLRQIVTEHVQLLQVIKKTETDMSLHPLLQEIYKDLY
Chain of Peroxisome proliferator-activated receptor delta (Homo sapiens) (Q03181 whole entry, looked up): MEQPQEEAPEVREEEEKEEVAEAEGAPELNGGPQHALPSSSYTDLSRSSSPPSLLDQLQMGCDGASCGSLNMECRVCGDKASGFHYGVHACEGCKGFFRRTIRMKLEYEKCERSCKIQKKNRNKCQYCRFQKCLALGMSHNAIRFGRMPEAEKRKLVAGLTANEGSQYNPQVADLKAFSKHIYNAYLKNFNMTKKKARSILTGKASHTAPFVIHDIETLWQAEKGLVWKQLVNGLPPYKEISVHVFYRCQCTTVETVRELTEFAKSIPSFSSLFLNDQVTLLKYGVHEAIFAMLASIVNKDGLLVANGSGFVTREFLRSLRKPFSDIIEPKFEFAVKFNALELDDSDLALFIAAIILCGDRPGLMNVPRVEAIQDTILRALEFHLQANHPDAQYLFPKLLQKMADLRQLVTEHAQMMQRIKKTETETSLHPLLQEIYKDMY

On to `Cc1ccc([N+](=O)[O-])cc1N`, for which the Potency result in assay [1], in assay [3], in assay [4], in assay [5], in assay [6] and in assay [7] was “inactive” in each case. Moreover, the Potency result in [8], in assay [9], in assay [10], in assay [11], in [12] and in assay [13] was “inactive” each time. Besides, the Potency result in assay [14], in assay [15], in assay [16], in [17], in assay [18] and in [20] was “inactive” each time. For the same molecule, in assay [2], the Potency was 61 µM (active). Further, the result in assay [19] was inactive.
`C=C(CC(=O)O)C(=O)O`: the Potency result in assay [1], in assay [2], in [3], in assay [4], in [5] and in assay [6] was “inactive” throughout. For the same molecule, the Potency entry in [7], in assay [8], in assay [9], in assay [10], in assay [11] and in assay [12] was “inactive” throughout. Besides, the Potency result in assay [13], in [14], in [15], in [16], in assay [17] and in assay [20] was “inactive” throughout. Also, the molecule was classed as inactive in assay [19].
Take `COc1ccc(N)c(OC)c1`: the Potency result in [1], in [2], in [3], in [4], in assay [5] and in assay [6] was “inactive” in each case. Also, the Potency entry in assay [7], in assay [8], in assay [9], in assay [10], in assay [11] and in assay [12] was “inactive” in each case. Also, the Potency result in assay [13], in [16] and in assay [20] was “inactive” each time. Moreover, in assay [19], the molecule was called inactive.
Turning to `OCc1ccc(Cl)cc1Cl`, the Potency result in [1], in [2], in assay [3], in assay [4], in [5] and in [6] was “inactive” in each case. Besides, the Potency result in assay [7], in assay [8], in assay [9], in [10], in [11] and in assay [12] was “inactive” throughout. The Potency result in assay [13], in assay [14], in assay [15], in assay [16], in assay [18] and in assay [20] was “inactive” each time. For the same molecule, the molecule was called inactive in assay [19].
`CC/C=C(\C(=O)N[C@@H]1C(=O)N2C(C(=O)OCOC(=O)C(C)(C)C)=C(COC(N)=O)CS[C@H]12)c1csc(N)n1`: the Potency result in assay [1], in assay [2], in assay [3], in [4], in assay [5] and in [6] was “inactive” throughout. Besides, the Potency entry in [8], in [10], in assay [11], in assay [13], in [16] and in [18] was “inactive” in each case. Besides, in [20], the Potency entry was “inactive”. The outcome in assay [19] was inactive.
With `Cc1ccc(C(C)C)cc1`, the Potency entry in [1], in [2], in assay [3], in assay [4], in assay [5] and in [6] was “inactive” throughout. The Potency result in assay [7], in [8], in assay [10], in [11], in assay [12] and in [13] was “inactive” throughout. In addition, the Potency entry in assay [14], in assay [15], in [16], in [17], in [18] and in assay [20] was “inactive” in each case. Besides, the outcome in assay [19] was inactive.
For the molecule `OCC(O)CS` (stereo unspecified), the Potency result in assay [1], in [2], in assay [3], in assay [4], in [5] and in [6] was “inactive” in each case. The Potency entry in assay [7], in assay [8], in assay [9], in [10], in assay [11] and in assay [12] was “inactive” each time. Also, the Potency entry in assay [13], in [14], in [16] and in [20] was “inactive” throughout. For the same molecule, in [19], the call was inactive.
Regarding `COc1ccc([C@@H]2CC(=O)c3c(O)cc(O[C@@H]4O[C@H](CO[C@@H]5O[C@@H](C)[C@H](O)[C@@H](O)[C@H]5O)[C@@H](O)[C@H](O)[C@H]4O)cc3O2)cc1OC`, the Potency entry in assay [1], in assay [2], in assay [3], in assay [4], in [5] and in assay [6] was “inactive” in each case. The Potency entry in assay [7], in [8], in assay [9], in [10], in [11] and in assay [13] was “inactive” in each case. Further, the Potency entry in assay [15], in assay [16], in assay [17] and in assay [20] was “inactive” in each case. In addition, the call in [19] was inactive.
